According to PubChem BioAssay (NCATS):
Inconclusive results are not listed. Activity calls are given as the source filed them. The call rests on the fitted dose curve; in most records, active means well fitted inhibition curve with a large enough effect; inconclusive means small, poorly fitted or top-dose-only effect; inactive means flat fitted curve, though single readings scatter.

System: Zika virus NS2B-NS3 protease
Assay: Primary screen GU AMC qHTS for Zika virus inhibitors (AID 1347154); further: nearly all actives have a fitted effect of over 70% in size;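 on activity change, negative = inhibition: 0% = no-inhibitor control and -100% = no-enzyme control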
Conditions: Zika NS2B-NS3 unlinked protease, AMC fluorogenic substrate; series mostly up to 54.1 µM; activity change, negative = inhibition: at the top concentration
Outline: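 Unlinked Zika NS2B hydrophilic domain/NS3 protease domain noncovalent complex (25 nM final) in 10 mM Tris-HCl pH 8.0, 0.01% Tween 20, with AMC peptide substrate. Fluorescence (ex 340, em 450 nm) change over 15 min, room temperature; percent inhibition fitted to 4-parameter Hill equation.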
Potency means the concentration at half of the fitted maximal effect.

Compound	Potency	activity change, negative = inhibition
CCOc1ccc2nc3cc(N)ccc3c(N)c2c1	31.6 µM (active)	
COc1cc(OC)cc(OC)c1		0.352% (inactive)
O=C(O)CCCCC(=O)O		-4.12% (inactive)
CC1(C)O[C@@H]2C[C@H]3[C@@H]4C[C@H](F)C5=CC(=O)C=C[C@]5(C)[C@H]4[C@@H](O)C[C@]3(C)[C@]2(C(=O)CO)O1		-1.9% (inactive)
C[C@H](O)C(=O)Nc1c(I)c(C(=O)NC(CO)CO)c(I)c(C(=O)NC(CO)CO)c1I		-6.58% (inactive)
CCN(CC)CCOC(=O)C(c1ccccc1)C1CCCCC1 (configuration not stated)		-13% (inactive)
C/C=C/c1ccc(OC)cc1		-6.87% (inactive)
C=C1C(=C/C=C2\CCC[C@]3(C)[C@@H]([C@H](C)/C=C/[C@@H](O)C4CC4)CC[C@@H]23)C[C@@H](O)C[C@@H]1O		-9.52% (inactive)
CNC(=O)CN(CCN(CCN(CC(=O)[O-])CC(=O)NC)CC(=O)[O-])CC(=O)[O-].O.[Gd+3]		-1.54% (inactive)
CC(=O)N(O)CCCCCNC(=O)CCC(=O)N(O)CCCCCNC(=O)CCC(=O)N(O)CCCCCN		-7.29% (inactive)
O=C1OC(c2ccc(O)cc2)(c2ccc(O)cc2)c2ccccc21		-0.162% (inactive)
CN1CCN(CCCN2c3ccccc3Sc3ccc(S(=O)(=O)N(C)C)cc32)CC1		-6.03% (inactive)
O=C(COc1ccc(Cl)cc1)N1CCN(Cc2ccc3c(c2)OCO3)CC1		5.99% (inactive)
CCCCc1nc(Cl)c(CO)n1Cc1ccc(-c2ccccc2-c2nn[nH]n2)cc1		-5.76% (inactive)
CC(=O)CC(c1ccc([N+](=O)[O-])cc1)c1c(O)c2ccccc2oc1=O (configuration not stated)		2.35% (inactive)
C=C(CC)C(=O)c1ccc(OCC(=O)O)c(Cl)c1Cl		2.43% (inactive)
Nc1ccc(/C=C/c2ccc(N)cc2S(=O)(=O)O)c(S(=O)(=O)O)c1		-4.58% [at 0.59 µM] (inactive)
